Records with an inconclusive call do not appear. The call rests on the fitted dose curve; in most records, active means well fitted curve in either direction with a large enough effect (not every such curve was filed as active); inconclusive means small, poorly fitted or top-dose-only effect, or another doubt; inactive means flat fitted curve, though single readings scatter.
test: AP1 Signaling Pathway (AID 357); conditions: ME-180 (cervical carcinoma) AP-1-bla reporter, EGF-induced, beta-lactamase ratio, 5 h; at 17.2 µM (top of the series) unless noted;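 further: ME-180 reporter cells stimulated with EGF at its EC50 level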
Summary of the method: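 AP-1-bla ME-180 cells, Opti-MEM + 0.5% dialyzed FBS, plated overnight 37 °C. Cpd titration + EC50 EGF, 5 h 37 °C. CCF4 2.5 h RT; ex 405, em 460/530 ratio → %activity, AC50.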
On the % scale 0 is the no-effect control and ±100 the full control effect.

Activity change, negative = inhibition, inactive:
COC(=O)C(NC(C)=O)(Nc1ccc(Br)cn1)C(F)(F)F (stereo not given) 0.568%
CCCOc1cccc(C2/C(=C(/O)c3ccccc3)C(=O)C(=O)N2CCN(C)C)c1 (stereo not given) 5.11%
Nn1c(SCC(=O)Nc2ccc3c(c2)OCCO3)nnc1C(F)(F)F 3.25%
CCOc1nc(SC(C(C)=O)C(=O)Nc2ccccc2)nc(N(C)C)n1 (stereo not given) -3.25%
CCOC(=O)c1[nH]c2ccc(OC)cc2c1NC(=O)CCN1CCCC(C)C1 (stereo not given) -2.35%
COc1ccc(/C(O)=C2/C(=O)C(=O)N(CCCN(C)C)C2c2ccccc2)cc1Cl (stereo not given) 8.68%
CC(C(=O)N1CCOCC1)N1C(=O)c2ccccc2C1=O (stereo not given) 14.2%
c1coc(CNc2ncnc3ccccc23)c1 -22.1%
CC(=O)OCc1c(COC(C)=O)[n+](=O)c2ccccc2n1[O-] 8.53%
COc1cccc(OC)c1OCCN1CCN(C(=O)c2ccco2)CC1 17.1%
CCc1ccc2c(c1)C(C)=CC(C)(C)N2 1.34%
COC(=O)/C=c1/s/c(=C(\C#N)C(=O)NCc2ccco2)n(-c2ccccc2)c1=O -2.83%
CN(C)CC(O)COc1ccc(-c2ccc(C#N)cc2)cc1 (stereo not given) 1.87%
COc1cccc(C(=O)N2CCN(S(=O)(=O)Cc3ccccc3)CC2)c1OC 8.1%
Cn1c(=O)c2c(nc(OCc3cccnc3)n2Cc2ccccc2)n(C)c1=O -9.82%
O=C(c1cncc(Br)c1)N1CCCc2ccccc21 2.83%
CCOC(=O)CNS(=O)(=O)c1cc(-c2nn(C)c(=O)c3ccccc23)ccc1C 7.12%
COC(=O)c1ccccc1N1C(=O)[C@@H]2C(c3ccc(Br)cc3)=NO[C@@H]2C1=O 11.9%
CCOC(=O)CSc1nc(N(C)C)nc(N(C)C#N)n1 4.52%
O=C(O)c1c[nH]c2ccc(S(=O)(=O)N3CCOCC3)cc12 13.4%
COC(=O)c1sccc1NC(=O)c1c(C)cc(=O)oc1C 9.11%
Cc1cc(=O)n(CCC(=O)O)c2ccccc12 4.89%
CCOC(=O)C1=C(c2ccccc2)NC(SCC(=O)Nc2ccccc2C)=C(C#N)C1c1ccco1 (stereo not given) -1.47%
O=S(=O)(c1ccc2ccccc2c1)N(CC(O)CN1CCOCC1)c1ccccc1 (stereo not given) -11.7%
CC1CN(C2CCN(S(=O)(=O)c3ccccc3)CC2)CC(C)O1 (stereo not given) 2.07%
CC1(C)NC(=O)N(CC(O)COc2ccccc2C(=O)Nc2ccccc2)C1=O (stereo not given) -6.46%
CN1CCN(/C=N/c2sc3c(c2C#N)CCCCC3)CC1 4.68%
N/C(CCN1CCOCC1)=N/O 18.7%
C=C(Br)Cn1c(CCCC)nc2ccccc21 -12.4%
O=C(O)c1ccc(COCC(F)(F)C(F)F)o1 10.1%
C=CCn1c(SCc2c(F)c(F)c(F)c(F)c2F)nc(O)cc1=O 4.5%
CC1(C)CC(=O)C(C=N)=C(O)C1 -5.44%
COCCN(Cc1ccccc1)P(=O)(O)c1ccccc1OCC(=O)O -2.92%
COc1cc(-c2nn3c(-c4ccco4)nnc3s2)cc(OC)c1OC -2.59%
COc1cccc(OC)c1C(=O)N1CCN(S(=O)(=O)c2ccc(C)cc2)CC1 -12.3%
CC(NC(=O)NCCCC(=O)O)(C(F)(F)F)C(F)(F)F 1.88%
CC(C)OC(=O)CC1=NC(=O)CS1 3.43%
Cc1cc(=O)oc2c(CN3CCN(C)CC3)c(O)c(Cl)cc12 16.9%
Cc1nnc2n(-c3ccccc3)c(=O)c3c4c(sc3n12)CCCC4 21.9%
Cn1c(O)c(C=Nc2ccc(Cc3ccncc3)cc2)c(=O)n(C)c1=O -2.77%
